Assay outcomes (PubChem BioAssay)
The list is not random: actives were taken first. Their share in the collection is about 1.9%.
ATG4B inh = ATG4B (human) cysteine protease inhibition | Q9Y4P1 | ATG4B cleavage of LC3-PLA2, NBD-HPC fluorescence, 1 h | inhibition, % at 8.33 µM | 340,000 compounds, 0.51% hits | AID 504462; in the data active = inhibition above about 40%
PP5 primary = inhibitors of human protein phosphatase 5 (PP5) | P53041 | purified PP5c, OMFP substrate fluorescence | inhibition, % at 6.7 µM | 320,000 compounds, 0.18% hits | AID 1987;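 active = inhibition above the campaign's mean inhibition across all tested compounds plus 3 SD, cut at about 9.5% in these data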;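 note: 0% = DMSO only and 100% = 100 µM cantharidin control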
PP1 inh = blocks human PP1-alpha phosphatase, a PP5 counter-screen; purified PP1alpha, OMFP fluorescence; inhibition, % at 6.7 µM; 320,000 compounds, 0.9% hits; AID 2235;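 active = inhibition above the mean inhibition of all tested compounds plus 3 SD, computed separately for each screening campaign, cut at about 15% in these data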
Target sequence (P62136 whole entry, looked up): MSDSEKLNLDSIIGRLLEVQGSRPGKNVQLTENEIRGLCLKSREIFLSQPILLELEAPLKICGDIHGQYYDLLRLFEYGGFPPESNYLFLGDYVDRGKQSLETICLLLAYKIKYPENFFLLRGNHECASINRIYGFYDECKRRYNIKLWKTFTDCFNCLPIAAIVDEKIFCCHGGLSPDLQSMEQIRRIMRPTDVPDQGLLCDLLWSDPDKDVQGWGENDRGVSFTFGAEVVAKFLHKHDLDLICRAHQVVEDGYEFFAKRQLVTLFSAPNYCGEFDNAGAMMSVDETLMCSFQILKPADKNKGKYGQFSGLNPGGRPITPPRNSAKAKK
H9c2 protect = modulators protecting cardiomyocytes from myocardial damage; H9c2 cardiomyocytes, H2O2 injury protection, ATPLite, 2 h; protection from H2O2 cell death, % at 20 µM; 360,000 compounds, 0.63% hits; AID 588492;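 active = compounds giving at least 50% protection of heart cells from peroxide-induced death in the single-dose screen, raw or plate-pattern-corrected value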;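 note: 0% = DMSO wells with peroxide and 100% = DMSO wells without peroxide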
PP5 conf = confirmation of human PP5 phosphatase inhibitors. shares compounds with PP5 primary. Purified PP5, fluorogenic phosphatase substrate, fluorescence. inhibition, % at 6.7 µM. 460 compounds, 22% hits. AID 2331; in the data active = inhibition above about 9.5%
PP1 inh counter = PP1 phosphatase inhibition, counter-screen for PP5 inhibitors. 460 compounds, 4% hits. AID 2355. PP1 enzyme, fluorescent phosphatase substrate. inhibition, % at 6.7 µM. shares compounds with PP5 primary; in the data active = inhibition above about 16%
Starred values were filed as active, the others as inactive; . = not tested or not shown.

SMILES | ATG4B inh | PP5 primary | PP1 inh | H9c2 protect | PP5 conf | PP1 inh counter
COC(=O)CCC(=O)OC1(C)C(=O)C2=CN(CCN3CCOCC3)C(c3ccc(OC)cc3)=CC2=C(Br)C1=O (centres undefined) | . | 11* | 2 | . | 37* | 10
CCC(CC)C(=O)Nc1cccc(C(=O)Nc2ccc(S(N)(=O)=O)cc2)c1 | 0 | 4 | -1 | 2 | . | .
CCN(CC(=O)Nc1ccc(NC(C)=O)cc1)C(=O)c1ccc(=O)n(C)n1 | -2 | -3 | -1 | 0 | . | .
CN(C)S(=O)(=O)n1cnc([C@@H]2[C@@H]3C(=O)OC[C@@H]3C[C@]23N=CN(Cc2ccccc2)C3=O)c1 | 0 | -1 | -3 | 2 | . | .
CN(C(=O)COC(=O)c1ccccc1NCc1ccco1)c1c(N)n(Cc2ccccc2)c(=O)[nH]c1=O | -14 | 1 | -2 | 6 | . | .
O=C(NCCc1ccccn1)c1cc(-c2cccc3ccccc23)nc2ccccc12 | 10 | 21* | 2 | 34 | -3 | -3
Cc1csc(NC(=O)C2C3C=CC(O3)C2C(=O)O)n1 (centres undefined) | -5 | 16* | -2 | -4 | 15* | 14
COc1ccc(Br)c(C(=O)Nc2ccc(F)cc2)c1 | -6 | 16* | 5 | -3 | -3 | -4
CCOCCCNC(=O)CCC(=O)NNc1nc2ccccc2c2nc(-c3ccccc3)nn12 | -9 | 0 | 1 | 54* | . | .
CN(C)S(=O)(=O)c1ccc(C(=O)Nc2nnc(-c3cccs3)o2)cc1 | 2 | 1 | 1 | 17 | . | .
Cc1ccc(C)c(N2CCN(C(=O)Cc3ccc(-n4c(=O)[nH]c5ccsc5c4=O)cc3)CC2)c1 | -6 | 13* | -4 | 3 | -4 | -4
COc1cc(-c2cc(C(=O)Nc3ccncc3)c3ccccc3n2)cc(OC)c1OC | 0 | 2 | -5 | 50 | . | .
O=c1[nH]c(Nc2ccccc2)cc2cc(Br)ccc12 | 36 | 14* | -1 | 3 | 34* | 8
CC(=O)Nc1ccc(Br)c(Cl)c1 | -3 | 11* | -2 | -2 | -6 | -6
CC1(c2nnc(Cc3ccccc3)o2)CC(c2ccc(Br)cc2)=NO1 (centres undefined) | 5 | 1 | 16* | -14 | . | .
CC(=O)C1=C(C)OC2(O)c3ccccc3C(=O)C12O (centres undefined) | -2 | 14* | 9 | 5 | 35* | 3
CC(=O)C1=C(C)NC(SCC(=O)c2ccc(-c3ccccc3)cc2)=C(C#N)C1c1cccnc1 (centres undefined) | . | 0 | 27* | . | . | .
O=C(O)C1C2C=CC(O2)C1C(=O)Nc1cccc(C(F)(F)F)c1 (centres undefined) | -1 | 33* | 9 | 6 | -3 | 6
COc1ccc(NC(=O)C2CC3CCC2C3)c(OC)c1 (centres undefined) | 8 | -2 | -5 | -1 | . | .
O=C(CCc1nc2ccccc2c(=O)[nH]1)OCc1ccccc1F | 1 | 1 | -3 | 25 | . | .
CCc1ccc(S(=O)(=O)/N=C2\C=C(Nc3cccc(C(=O)O)c3)C(=O)c3ccccc32)cc1 | 4 | 11* | 13 | -22 | 42* | 12
C=CCn1c(-c2cccc(Cl)c2)n[nH]c1=S | -9 | 4 | 1 | -5 | . | .
O=C(CCc1nc2ccccc2c(=O)[nH]1)NCC(=O)Nc1ccc(F)c(F)c1 | -2 | -1 | -5 | 59* | . | .
CCN(CC(=O)Nc1ccc2c(c1)OCCO2)C(=O)c1ccc(CS(C)(=O)=O)cc1 | -3 | . | . | -3 | . | .
Cc1ccc(S(=O)(=O)N2CCOCC2)cc1NC(=O)COC(=O)CSc1ccc(Br)cc1C | -14 | 11* | 1 | -2 | 1 | 6
SMILES | ATG4B inh | PP5 primary | PP1 inh | H9c2 protect | PP5 conf | PP1 inh counter
COc1ccc(CCNCC(O)COc2c(C)cccc2C)cc1OC (centres undefined) | 2 | . | . | 3 | . | .
Cn1c(SCC(=O)N2c3ccccc3CCc3ccccc32)nnc1-c1ccc(O)cc1 | -15 | 9.7* | -4 | 18 | -4 | -6
CCC(=O)Nc1cccc(-c2nnc(-c3cccc(NC(=O)CC)c3)o2)c1 | -29 | 0 | -3 | 85* | . | .
Cn1nnnc1NCc1cccc(Cl)c1Cl | 32 | 15* | 1 | -1 | -1 | -3
O=C1c2ccccc2C(=O)C12OC2c1ccc(Cl)cc1 (centres undefined) | . | 11* | 1 | . | 32* | 4
Cc1cc(C)cc(NC(=O)C2C3C=CC(O3)C2C(=O)O)c1 (centres undefined) | 6 | 20* | 1 | 5 | 0 | 19*
CN(CC(=O)Nc1cc(Cl)ccc1C#N)C1CCS(=O)(=O)C1 (centres undefined) | -12 | -1 | -2 | 5 | . | .
COc1ccc(N2CCN(S(=O)(=O)CC34CCC(CC3=O)C4(C)C)CC2)cc1 (centres undefined) | -3 | 0 | -1 | 3 | . | .
CCC(C)(C)NC(=O)C(c1ccc(F)cc1)N(Cc1ccco1)C(=O)c1snc(C(N)=O)c1N (centres undefined) | 10 | 1 | 5 | 20 | . | .
O=C1NC[C@H](c2ccccc2)OC(=O)[C@H](Cc2ccc(F)cc2)C/C=C\C[C@H]1CC(=O)N(CCO)Cc1ccccc1 | -14 | . | . | 94* | . | .
CCN(CC)C1=CC2=CC(=C(C#N)C#N)CCC2CC1 (centres undefined) | -113 | -61 | -47 | 6 | -142 | -48
O=C(COc1cccc2ccccc12)Nc1nc2ccccc2[nH]1 | -16 | 10* | 0 | 20 | 5 | 3
COc1ccc(C2=NCN(c3ccc(C)cc3)C(=S)N2)cc1 | -6 | 11* | -2 | 0 | -2 | -2
C=C(C)C1CC=C(C)/C(=N/NC(=O)CNc2ccc(OCC)cc2)C1 (centres undefined) | -4 | 9.6* | 7 | -5 | 0 | 6
Cc1ccccc1C(=O)Nc1nc(-c2cccnc2)cs1 | 19 | -1 | 1 | -2 | . | .
N#Cc1c(SCC(=O)Nc2ccc(Cl)cc2Cl)sc2c(O)cc(=O)[nH]c12 | 2 | -2 | 9 | -3 | . | .
N#C/C(=C/c1ccc(-c2ccc([N+](=O)[O-])cc2)o1)C(=O)Nc1nc(-c2cccs2)cs1 | 5 | . | . | 0 | . | .
CC(C)(C)NC(=O)c1ccc(NC(=O)c2ccccc2-c2ccccc2C(=O)O)cc1 | 1 | 10* | 5 | 5 | -8 | -7
CCOC(=O)/C(C#N)=C1/C=C(C)NC(c2ccccc2O)=N1 | 20 | 12* | 5 | -16 | -1 | 2
Cn1c(/C=C(\C#N)C(N)=S)ccc1-c1ccc(Br)cc1 | 1 | . | . | -20 | . | .
O=c1oc2ccc(Cl)cc2nc1/C=C(\O)c1cccs1 | 2 | 12* | 1 | -6 | -4 | -3
O=C1N[C@H](Cc2ccccc2)COC(=O)[C@@H](Cc2ccc(F)cc2)C/C=C\C[C@H]1CC(=O)N(CCO)Cc1ccccc1 | -10 | . | . | 58* | . | .
COCC(=O)N1CCC(Oc2ccc(C(=O)N3C[C@@H]4CCC[C@H]3C4)cc2)CC1 | 9 | . | . | 2 | . | .
CN1C(=O)S/C(=C/c2cccnc2)C1=O | 2 | 1 | 1 | 4 | . | .
Nc1nc(Nc2cccc(F)c2)nc(NCc2ccco2)c1[N+](=O)[O-] | -2 | 11* | 3 | -10 | 3 | 5
